Assay outcomes as filed in PubChem.
This is a sample that favours compounds with a hit; in the whole collection about 3.1% have one here.
Calb FLC = C. albicans growth modulation with fluconazole. C. albicans CaCi-2 (fluconazole-resistant clinical isolate) + fluconazole, Alamar Blue growth, 48 h. growth inhibition, % (no concentration beside the values). 300,000 tested, 0.57% active;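 active = growth inhibition above about 58% in most replicates, limit read from the data, passing the limit was not always enough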;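 note: all wells also contain fluconazole at 8 µg/ml as a sub-toxic cotreatment; 0% = median of DMSO wells and 100% = median of geldanamycin control wells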
FAS-TE inh = FAS thioesterase (human) inhibition; P49327; recombinant FAS-TE, OMFH fluorogenic substrate, fluorescence endpoint; inhibition, % at 15 µM; 360,000 tested, 0.67% active; AID 602261;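 active = compounds whose normalised, plate-corrected inhibition of enzyme fluorescence in the single-dose primary screen is 50% or more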;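 note: 0% = DMSO with enzyme and 100% = substrate without enzyme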
ATG4B inh = ATG4B (human) cysteine protease inhibition; Q9Y4P1; inhibition, % at 8.33 µM; ATG4B cleavage of LC3-PLA2, NBD-HPC fluorescence, 1 h; 340,000 tested, 0.51% active; in the data active = inhibition above about 40%
Target sequence (Q9Y4P1 whole entry, looked up): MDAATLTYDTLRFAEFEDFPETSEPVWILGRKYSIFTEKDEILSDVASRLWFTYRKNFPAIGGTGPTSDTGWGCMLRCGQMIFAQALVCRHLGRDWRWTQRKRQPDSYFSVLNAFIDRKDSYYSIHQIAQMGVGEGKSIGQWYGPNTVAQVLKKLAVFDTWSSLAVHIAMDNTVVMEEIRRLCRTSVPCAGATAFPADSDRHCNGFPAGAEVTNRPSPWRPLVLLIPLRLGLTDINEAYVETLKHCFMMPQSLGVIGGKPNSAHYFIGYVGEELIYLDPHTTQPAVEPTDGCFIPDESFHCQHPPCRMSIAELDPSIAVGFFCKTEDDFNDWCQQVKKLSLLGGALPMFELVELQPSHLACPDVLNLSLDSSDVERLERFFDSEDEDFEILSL
NadD inh = inhibitors of Staphylococcus aureus NadD. 360,000 tested, 0.78% active. purified NadD enzyme, colorimetric absorbance read-out. inhibition, % at 20 µM. AID 602399; in the data active = inhibition above about 26%
Mot1-301 SUMO = SUMOylation pathway inhibition by Mot1-301 growth rescue; S. cerevisiae Mot1-301 growth rescue, ATP luminescence, 38.5C; percent above DMSO median, 100 means doubled; growth rescue, % at 18.8 µM; 320,000 tested, 1% active; AID 2716;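 active = every valid replicate shows activation above 250% relative to neutral control wells; inactive = the rest, any valid replicate at or below 250%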;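 note: OY570 slx delta 5 strain wells were the positive control but not used for scaling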
NadD conf = NadD (S. aureus) inhibition, single concentration confirmation; inhibition, % at 20 µM; purified S. aureus NadD, colorimetric enzyme assay; shares compounds with NadD inh; 2,000 tested, 13% active; in the data active = inhibition mostly above about 42%, no sharp cut-off; inactive = mostly below about 42%
* marks the source's active call; other numbers are inactive results; i = inactive; u = inconclusive; x = no result shown.

SMILES	Calb FLC	FAS-TE inh	ATG4B inh	NadD inh	Mot1-301 SUMO	NadD conf
CCN(CC)S(=O)(=O)c1ccc(NC(=O)c2ccc(OCC3CCCO3)cc2)cc1 (stereo not given)	x	20.6	-5.7	-9.8	-8.3	x
Nc1nonc1-n1nnc(C(=O)N/N=C/c2c(Cl)cccc2Cl)c1CSC1=NCCS1	-14.5	15.1	-11.3	34.1*	-4.2	39.0
Cc1noc2ncnc(N3CCCC3)c12	10.2	-0.8	6.7	3.0	-7.7	x
O=C(CC(=O)c1cccs1)c1ccncc1	x	0.4	-4.9	3.4	x	x
CCOc1ccc(CCN2C(=O)C(=O)N([C@@H](Cc3ccccc3)CN3CCC[C@H]3CN3C(=O)C(=O)NC[C@@H]3Cc3ccccc3)C[C@@H]2Cc2ccc(O)cc2)cc1	x	12.2	x	71.0*	x	40.7
CC(CCN1CCC(n2nccc2NC(=O)c2ccccc2Cl)CC1)c1ccccc1 (stereo not given)	-7.5	-1.9	-7.5	-3.1	i	x
C[C@H]1CN([C@@H](C)CO)C(=O)c2cc(Br)cnc2O[C@H]1CN(C)C(=O)C1CCC1	x	-6.0	x	-3.4	x	x
CC(C)C[C@@H](CNC(=O)OC(C)(C)C)NC(=O)c1nc[nH]c1C(=O)N[C@@H](CC(C)C)C(=O)CNC[C@H](CC(C)C)NC(=O)c1nc[nH]c1C(=O)N[C@@H](Cc1c[nH]c2ccccc12)C(=O)OC(C)(C)C	x	2.9	-29.1	30.2*	-1.5	5.3
CCCC(=O)NC(c1cccc([N+](=O)[O-])c1)c1ccc2cccnc2c1O (stereo not given)	x	-1.2	x	-2.9	x	x
NC(=O)[C@H](Cc1cc2ccccc2s1)NC(=O)[C@@H]1CC2(CC(c3cccc(NC(=O)[C@@H]4CCC(=O)N4)c3)=NO2)CN1C(=O)/C=C/c1c(F)cccc1Cl (stereo not given in full)	3.3	2.5	-36.2	34.4*	3.4	21.0
O=C(/C=C/c1ccco1)NC(=S)Nc1cccc(-c2nc3ccccc3s2)c1	3.1	19.2	10.8	62.2*	9.4	13.0
O=c1oc(-c2cccnc2)nc2ccccc12	-1.4	1.7	7.8	-6.3	-9.8	x
CCOc1ccc(-c2nnc(SCC(=O)Nc3ccc4c(c3)c3ccccc3n4CC)n2N)cc1	u	-3.8	3.0	30.6*	17.0	23.3
CCN(CC)c1ccc(/C=N/NC(=O)c2nnn(-c3nonc3N)c2-c2ccc(C)cc2)cc1	30.5	39.7	-4.0	47.1*	25.5	25.2
Cc1cccc(C)c1NC(=O)CN(C)C(C)C(=O)NCC(=O)Nc1ccc(F)c(F)c1F (stereo not given)	x	0.4	-55.9	-0.1	-7.3	x
CCOc1ccccc1Nc1nc(-c2sc(NC(=O)c3ccco3)nc2C)cs1	6.8	11.8	1.3	30.9*	91.5	24.1
Cc1ccnc(NS(=O)(=O)c2ccc(N3C(=O)c4c(Cl)c(Cl)c(Cl)c(Cl)c4C3=O)cc2)n1	-4.5	-10.0	-2.9	34.4*	0.4	6.3
COc1cccc(C(=O)Oc2c(Br)cc(Br)cc2/C=N/NC(=O)c2cc(C)[nH]n2)c1	-6.7	17.2	23.2	42.1*	-0.4	8.2
C=C(C)C1CC=C(C)/C(=N\NC(=O)CNc2cccc3ccccc23)C1 (stereo not given)	18.7	16.6	-4.7	36.7*	49.0	1.1
CCOc1ccc2nc(N3C(=O)/C(=C/c4ccc(Cl)cc4)NC3=S)sc2c1	-2.1	16.7	0.7	48.7*	x	12.0
CC(=O)N(CC(=O)O)c1ccccc1	-5.2	-13.7	16.4	0.3	-13.4	x
Cc1nn(-c2ccccc2Cl)c(Cl)c1/C=N/Nc1cccc(C(=O)O)c1	-1.8	32.1	14.4	0.3	-16.1	x
NC(=O)[C@H]1CC2(CC(c3cccc(NC(=O)COc4ccc(Cl)cc4)c3)=NO2)CN1C(=O)c1ccc(Cl)cc1 (stereo not given in full)	21.5	12.9	-28.4	39.7*	-12.3	28.1
CC(C)C[C@H]1CNC(=S)N1C[C@H]1CCCN1C[C@H](Cc1ccccc1)N1C[C@H](Cc2ccc(O)cc2)N(CC2CCCCC2)C1=S	x	-96.1	x	35.2*	x	-0.3
Oc1ccc(C[C@H]2CNC(=S)N2CC2CCCN2C[C@H](Cc2ccc(O)cc2)N2C[C@H](Cc3ccccc3)N(CC3CCCCCC3)C2=S)cc1 (stereo not given in full)	x	-84.9	x	44.6*	x	31.3
SMILES	Calb FLC	FAS-TE inh	ATG4B inh	NadD inh	Mot1-301 SUMO	NadD conf
O=c1c2sc3nc(N4CCOCC4)c4c(c3c2ncn1C(c1ccccc1)c1ccccc1)CCCC4	x	16.3	0.2	32.2*	x	1.4
COc1ccc(C(=O)N/C(=C\c2cccc([N+](=O)[O-])c2)C(=O)Nc2cccc(C(=O)O)c2)cc1	-2.2	49.1	11.4	-3.2	262.7	x
CCOc1ccc(CCN2C(=O)C(=O)N([C@@H](CC(C)C)CN3CCC[C@@H]3CN3C(=O)C(=O)NC[C@@H]3Cc3ccccc3)C[C@@H]2Cc2ccc(O)cc2)cc1	x	4.4	x	20.6	x	x
CCc1nnc(NS(=O)(=O)c2ccc(N=Cc3c(C)[nH]n(-c4ccc(Cl)cc4)c3=O)cc2)s1	6.3	10.3	18.3	30.5*	-6.9	47.2*
Cc1ccc(/C=C2\SC(=S)N(CCCC(=O)NC3CCCC3)C2=O)cc1	-3.0	-1.0	5.6	3.8	-23.1	x
CCOc1c(OC(C)=O)ccc(/C=C2\N=C(SCC)SC2=O)c1[N+](=O)[O-]	4.9	-63.9	22.0	4.7	-1.6	x
Cc1ccc(S(=O)(=O)Nc2nnc(C3CCCCC3)s2)cc1	28.2	0.2	2.1	-1.4	-18.5	x
COc1ccc(N=c2ssnc2Cl)cc1	3.7	-2.1	-0.9	20.7	21.6	x
Cc1ccc(NS(=O)(=O)c2cc(NC(=O)c3ccc4c(c3)NC(=O)CS4)ccc2C)c(C)c1	1.9	36.6	-34.0	34.0*	-2.0	24.5
COc1ccc(S(=O)(=O)N2CCC(C(=O)N[C@H](C(=O)NC3CCCC3)C(C)C)CC2)cc1	0.5	-6.0	-8.5	-9.7	-12.1	x
O=[N+]([O-])c1ccc(Nc2cccc3c2[nH]c2c(-c4ccccc4)nccc23)c([N+](=O)[O-])c1	x	40.7	1.2	44.3*	x	16.1
Cc1nc(SCc2nc3ccc([N+](=O)[O-])cc3[nH]2)c2oc3ccccc3c2n1	x	19.6	-16.6	33.3*	23.9	3.0
O=C(O)C1CC=CCC1C(=O)N1CCN(c2nc(-c3ccccc3Cl)c3cc(Br)ccc3n2)CC1 (stereo not given)	x	-13.1	-0.4	35.8*	-20.7	27.7
O=S1(=O)CC(O)C(N=Nc2c(O)n(Cc3ccccc3)c3ccccc23)C1 (stereo not given)	-13.3	-3.0	0.6	-0.1	302.2	x
CSc1nc(SCCO)c2sc3nc(-c4ccco4)c4c(c3c2n1)CC(C)(C)OC4	-5.8	5.2	6.1	60.2*	x	21.4
CCc1c(C)c2ccc(OC(C)C(=O)NC(Cc3c[nH]c4ccc(O)cc34)C(=O)O)c(C)c2oc1=O (stereo not given)	-6.5	-4.9	-28.4	-0.1	-5.7	x
CCN1C(=O)[C@H]2[C@@H](c3ccc(-c4ccc(OC)cc4)cc3)N3CCC[C@@]3(C(=O)OC)[C@H]2C1=O	11.4	16.1	-9.5	-0.1	-5.2	x
O=C1/C(=C/c2cccs2)SC(=S)N1CC(=O)N1CCCCC1CCO (stereo not given)	-5.4	-15.9	-1.7	17.1	-1.7	x
COc1ccc(C23CC4CC(CC(C(=O)O)(C4)C2)C3)c(F)c1	15.0	-6.5	-9.2	-4.0	-22.4	x
CCCNC(=O)N(C)C[C@@H]1Oc2cc(Br)ccc2S(=O)(=O)N([C@@H](C)CO)C[C@H]1C	x	-4.1	x	2.0	x	x
O=C(Cc1cccc2ccccc12)Nc1ccc(-c2cc3ccccc3oc2=O)cc1	x	25.5	10.9	31.5*	4.8	13.5
C[C@]12C=CC(=O)C=C1CC[C@@H]1C2=CC[C@]2(C)[C@@H](C(=O)CN3CCN(c4cc(N5CCCC5)nc(N5CCCC5)n4)CC3)CC[C@@H]12	x	-16.1	-3.4	32.9*	26.4	-0.1
Cc1cccc(NC(=O)C2C3CCC4C(CCC32)C4(Cl)Cl)c1 (stereo not given)	-18.4	-4.3	-1.3	3.6	-2.7	x
